We go through 14 molecules from PubChem BioAssay.

Activity calls are given as the source filed them.

Experiment [1] can be described thus: binders of probe aFSTL3 on microarray, primary screen, stem cell growth factor project, biochemical, small-molecule microarray, fluorescence 635/667 (AID 1064).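 Note: measures binding of the biotinylated anti-FSTL3 antibody to printed compounds.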 The following applies: higher = more signal.
The nature of experiment [2]: binders from COS7 lysate, DM2A8 probe, primary screen, torsin A project, cell lysate, small-molecule microarray, fluorescence 635/667 (AID 1065). The following applies: higher = more signal, COS7 lysate expressing mutant human TOR1A.
A short description of experiment [3]: binders of probe aFGF2 on microarray, primary screen, stem cell growth factor project, biochemical, small-molecule microarray, fluorescence 635/667 (AID 1067).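 Note: measures binding of biotinylated aFGF2 protein to printed compounds on slides; z-score merges feature fluorescence and signal-to-noise across triplicate slides.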 The following applies: higher = more signal.
Experiment [4] can be described thus: binders of probe aFGF10 on microarray, primary screen, stem cell growth factor project, biochemical, small-molecule microarray, fluorescence 635/667 (AID 1071).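 Note: score merges 667 nm spot intensity and signal to noise from triplicate slides.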 The following applies: higher = more signal.
Experiment [5] concerns the target Neurogenic locus notch homolog protein 2 (Homo sapiens) (UniProt Q04721). As to the kind of experiment: Notch2 binders on small-molecule microarrays, primary screen, biochemical, small-molecule microarray, 635 nm fluorescence, stem cell growth factors (AID 1073). The following applies: Notch2 binding, higher = more signal.
Experiment [6] concerns the target Pro-neuregulin-1, membrane-bound isoform (Homo sapiens) (UniProt Q02297). As to the kind of experiment: NRG1 binders on small-molecule microarrays, primary screen, psychiatric disease protein project, biochemical, small-molecule microarray, fluorescence 635/667 (AID 1075).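 Note: score combines 667 nm spot fluorescence with signal to noise.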 The following applies: NRG1 binding, 635 nm fluorescence, higher = more signal.
In experiment [7] the test system is Neuregulin-1 EGF-like domain. The experiment in a line: binders of neuregulin-1 EGF-like domain, primary screen, biochemical, small-molecule microarray, 635 nm fluorescence (AID 1081).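 Note: binding of the protein to compounds printed on small-molecule microarray slides.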 The following applies: small-molecule microarray binding, higher = more signal.
Experiment [8] is described as follows: FRG1 promoter luciferase signal modulators, primary screen, FRG1 inhibition for FSHD, cell-based, C2C12 myotubes, firefly/Renilla luciferase, luminescence (AID 1084). The following applies: higher = more signal, called active from +8 up or from −8 down.
Experiment [9] is described as follows: binders of probe aFST on microarray, primary screen, stem cell growth factor project, biochemical, small-molecule microarray, fluorescence 635/667 (AID 1086).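 Note: score merges 667 nm fluorescence with signal-to-noise of each printed compound spot.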 The following applies: higher = more signal.
Experiment [10] is described as follows: binders of probe aHhip on microarray, primary screen, stem cell growth factor project, biochemical, small-molecule microarray, fluorescence 635/667 (AID 1087).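 Note: score merges spot fluorescence at 667nm with spot signal to noise ratio.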 The following applies: higher = more signal.

Sequence of Pro-neuregulin-1, membrane-bound isoform (Homo sapiens) (Q02297 whole entry, looked up, the tested form may be a part, canonical isoform): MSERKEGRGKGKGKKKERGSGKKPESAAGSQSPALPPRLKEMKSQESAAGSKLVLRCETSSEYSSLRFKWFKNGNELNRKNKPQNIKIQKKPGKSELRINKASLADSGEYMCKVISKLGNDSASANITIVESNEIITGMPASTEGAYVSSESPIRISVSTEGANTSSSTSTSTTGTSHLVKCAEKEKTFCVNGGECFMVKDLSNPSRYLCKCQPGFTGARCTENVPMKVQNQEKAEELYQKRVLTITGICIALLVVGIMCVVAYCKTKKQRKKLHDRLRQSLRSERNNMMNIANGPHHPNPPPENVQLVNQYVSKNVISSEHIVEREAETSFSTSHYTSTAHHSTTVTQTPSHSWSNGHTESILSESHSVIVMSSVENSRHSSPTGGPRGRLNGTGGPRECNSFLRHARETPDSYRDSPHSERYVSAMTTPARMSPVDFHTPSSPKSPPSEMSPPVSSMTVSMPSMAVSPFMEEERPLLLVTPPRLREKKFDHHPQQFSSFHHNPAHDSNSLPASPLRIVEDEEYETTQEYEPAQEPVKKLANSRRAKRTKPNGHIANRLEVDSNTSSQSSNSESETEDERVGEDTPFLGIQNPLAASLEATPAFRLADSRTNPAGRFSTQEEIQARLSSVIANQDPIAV
Sequence of Neurogenic locus notch homolog protein 2 (Homo sapiens) (Q04721 whole entry, looked up, canonical isoform): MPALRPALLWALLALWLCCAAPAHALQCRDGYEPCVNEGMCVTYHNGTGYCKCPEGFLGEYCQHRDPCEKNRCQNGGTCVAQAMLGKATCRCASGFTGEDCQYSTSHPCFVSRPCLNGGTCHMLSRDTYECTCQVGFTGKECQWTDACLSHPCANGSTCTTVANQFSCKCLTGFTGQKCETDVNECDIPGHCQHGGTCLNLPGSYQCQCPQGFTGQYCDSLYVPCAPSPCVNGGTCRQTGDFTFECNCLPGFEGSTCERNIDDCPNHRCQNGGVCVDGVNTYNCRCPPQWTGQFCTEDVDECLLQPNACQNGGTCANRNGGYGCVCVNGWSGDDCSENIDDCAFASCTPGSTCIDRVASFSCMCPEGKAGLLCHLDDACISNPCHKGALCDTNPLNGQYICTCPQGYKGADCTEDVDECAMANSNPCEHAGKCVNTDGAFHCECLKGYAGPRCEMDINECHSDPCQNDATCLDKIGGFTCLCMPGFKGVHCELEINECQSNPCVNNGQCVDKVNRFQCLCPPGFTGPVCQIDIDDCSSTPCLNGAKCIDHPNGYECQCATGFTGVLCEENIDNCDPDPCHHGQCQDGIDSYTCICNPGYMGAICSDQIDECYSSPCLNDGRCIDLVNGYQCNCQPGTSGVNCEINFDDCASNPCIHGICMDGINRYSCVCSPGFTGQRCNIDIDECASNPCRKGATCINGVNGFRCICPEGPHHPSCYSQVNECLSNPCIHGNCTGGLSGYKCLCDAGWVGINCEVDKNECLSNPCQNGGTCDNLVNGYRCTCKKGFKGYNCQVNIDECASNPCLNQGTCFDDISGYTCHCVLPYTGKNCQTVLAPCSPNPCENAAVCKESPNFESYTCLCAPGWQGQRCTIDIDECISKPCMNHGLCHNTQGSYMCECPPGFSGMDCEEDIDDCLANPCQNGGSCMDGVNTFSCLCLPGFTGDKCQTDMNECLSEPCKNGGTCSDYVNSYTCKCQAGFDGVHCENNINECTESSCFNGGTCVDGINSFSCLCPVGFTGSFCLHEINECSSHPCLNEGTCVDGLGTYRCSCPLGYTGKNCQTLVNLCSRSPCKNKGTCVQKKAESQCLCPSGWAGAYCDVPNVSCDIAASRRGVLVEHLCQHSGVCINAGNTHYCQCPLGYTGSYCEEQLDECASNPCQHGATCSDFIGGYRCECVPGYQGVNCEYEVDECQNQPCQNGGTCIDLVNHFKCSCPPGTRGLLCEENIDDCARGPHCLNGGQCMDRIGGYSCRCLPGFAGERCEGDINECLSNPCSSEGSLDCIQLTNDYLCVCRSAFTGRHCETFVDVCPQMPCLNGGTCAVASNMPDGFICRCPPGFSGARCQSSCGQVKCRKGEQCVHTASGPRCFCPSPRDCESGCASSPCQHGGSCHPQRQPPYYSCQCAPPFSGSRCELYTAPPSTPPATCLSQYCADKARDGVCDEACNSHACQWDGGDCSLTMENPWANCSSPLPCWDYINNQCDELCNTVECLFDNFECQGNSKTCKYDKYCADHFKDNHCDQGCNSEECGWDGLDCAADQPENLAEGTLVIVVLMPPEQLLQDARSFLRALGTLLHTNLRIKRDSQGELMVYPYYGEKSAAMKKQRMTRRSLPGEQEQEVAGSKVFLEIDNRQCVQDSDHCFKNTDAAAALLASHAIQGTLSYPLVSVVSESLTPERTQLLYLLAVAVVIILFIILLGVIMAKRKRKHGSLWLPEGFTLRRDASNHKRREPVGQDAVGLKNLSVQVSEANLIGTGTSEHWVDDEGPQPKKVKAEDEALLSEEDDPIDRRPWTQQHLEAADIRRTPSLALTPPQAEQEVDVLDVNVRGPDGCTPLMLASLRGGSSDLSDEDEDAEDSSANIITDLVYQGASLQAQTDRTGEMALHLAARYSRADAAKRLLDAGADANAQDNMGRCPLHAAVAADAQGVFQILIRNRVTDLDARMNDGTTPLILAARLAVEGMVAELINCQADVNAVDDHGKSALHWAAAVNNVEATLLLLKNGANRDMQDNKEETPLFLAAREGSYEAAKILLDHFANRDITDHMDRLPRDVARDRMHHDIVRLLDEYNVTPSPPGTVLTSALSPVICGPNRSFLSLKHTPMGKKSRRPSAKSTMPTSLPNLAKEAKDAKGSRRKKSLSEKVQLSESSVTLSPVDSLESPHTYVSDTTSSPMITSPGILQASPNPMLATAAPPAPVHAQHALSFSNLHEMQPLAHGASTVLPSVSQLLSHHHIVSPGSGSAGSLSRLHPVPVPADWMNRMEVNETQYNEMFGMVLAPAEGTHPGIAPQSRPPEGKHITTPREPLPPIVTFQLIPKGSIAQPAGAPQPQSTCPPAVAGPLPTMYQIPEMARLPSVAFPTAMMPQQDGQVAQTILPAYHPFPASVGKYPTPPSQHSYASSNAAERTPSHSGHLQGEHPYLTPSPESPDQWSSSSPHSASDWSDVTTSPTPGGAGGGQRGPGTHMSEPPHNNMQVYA

As to `Cc1c(-c2ccc(-c3ccc(Cl)c(Cl)c3)o2)nc(-c2ccccc2)c2c1CO[Si]2(C(C)C)C(C)C`, the composite z-score is -0.0834 in experiment [1]; 0.343 in [2]; -0.047 in experiment [3]; 0.42 in [4]; -0.558 in experiment [5]; 0.568 in experiment [6]. For the same molecule, the composite z-score in experiment [7] is 0.294; in [9], -0.324; in [10] it was 0.21. Further, the z-score in experiment [8] was 0.422 (inactive).

For the molecule `COc1ccccc1CN1C(=O)c2ccccc2[C@@H](C(=O)NCCCN(C)C)[C@@H]1c1ccc(CO)cc1`, the composite z-score in [1] is -0.192; in experiment [2], 0.132; in experiment [3] it was -0.161; in experiment [4] it was 0.461; in experiment [5], -0.203; in experiment [6] it was 0.648. The values for the composite z-score in experiment [7], in experiment [9] and in experiment [10] were 0.695, 0.0644 and -0.266, respectively. Also, the z-score in [8] was -3.53 (inactive).

For the molecule `CN(C)CCCNC(=O)[C@@]1(Cc2ccccc2I)c2ccccc2C(=O)N(Cc2ccccc2)[C@H]1c1ccc(CO)cc1`, the composite z-score in experiment [1] was -0.803; in experiment [2], -0.451; in experiment [3], 0.106; in experiment [4], 1.02; in experiment [5], 0.647; in experiment [6], 0.834. Also, the composite z-score in [7] was 1.39; in experiment [9], 0.386; in experiment [10] it was -0.66. Also, the z-score in experiment [8] was -4.24 (inactive).

In the case of `O=C1OCCC=C[C@H]2OC34C=CCN(c5ccc(Cl)cc5)C(=O)[C@H]3N(CCO)C(=O)[C@@H]4C12` (stereo not given in full), the composite z-score in experiment [1] was 0.0828; in [2], 1.85; in experiment [3], -0.166; in experiment [4] it was -0.434; in experiment [5] it was -0.568; in experiment [6] it was -0.666. Moreover, the composite z-score in [7] was -0.501; in experiment [9], -0.564; in experiment [10], -0.0618. Also, the z-score in experiment [8] was -0.0731 (inactive).

As to `C[N+](C)(C)CCCC[C@@H]1NC(=O)[C@H]2C[C@@H](C(=O)NCCCCCNC(=O)CS)[C@@H](c3ccc(O)cc3)N2C1=O`, the composite z-score in experiment [1] is -0.257; in experiment [2], -0.0727; in experiment [3] it was -0.118; in experiment [4], 0.198; in experiment [5], 0.363; in experiment [6], 1.55. Further, the figures for the composite z-score in experiment [7], in experiment [9] and in [10] were 0.745, 0.104 and 0.0623, respectively. In experiment [8], the z-score was -1.04 (inactive).

On to `[N-]=[N+]=NCc1ccccc1C[C@]1(C(=O)N2CCCCC2)N=C(c2ccc(OCCCO)cc2)O[C@H]1c1ccccc1`, for which the composite z-score in [1] is 0.393; in experiment [2], 0.449; in experiment [3], -0.0165; in experiment [4] it was 0.39; in experiment [5], 1.07; in experiment [6] it was 0.618. Besides, the composite z-score in experiment [7] is 0.849; in experiment [9], 0.485; in experiment [10], 0.0722. Moreover, the z-score in [8] is -4.27 (inactive).

For `CC(C)CNC(=O)[C@@H]1c2ccccc2C(=O)N(CC23CC4CC(CC(C4)C2)C3)[C@H]1c1ccc(CO)cc1`, the composite z-score is -0.146 in experiment [1]; 0.0614 in [2]; -0.0056 in experiment [3]; 0.205 in experiment [4]; 0.632 in [5]; 0.792 in experiment [6]. Moreover, the composite z-score is 0.99 in [7], 0.507 in experiment [9] and -0.115 in experiment [10]. For the same molecule, in [8], the z-score was -1.49 (inactive).

In the case of `CCOC(=O)C1=C[C@@H](C(C)(C)C)N(S(=O)(=O)c2ccc(C)cc2)[C@H]1c1ccccc1Cl`, the composite z-score in experiment [1] turned out to be 0.284; in experiment [2], 0.534; in experiment [3], 0.122; in experiment [4] it was 0.624; in experiment [5], 1.61; in experiment [6] it was 1.25. Also, the values for the composite z-score in experiment [7], in experiment [9] and in experiment [10] were 1.14, 1.07 and 0.0401, respectively. Further, the z-score in [8] was -2.24 (inactive).

Regarding `COCCOC(=O)N1C(=O)[C@@]2(c3ccccc31)[C@H](C(N)=O)[C@H]1C(=O)O[C@H](c3ccccc3)[C@H](c3ccccc3)N1[C@@H]2c1ccc(OCCO)cc1`, the composite z-score was -0.4 in experiment [1]; 1.06 in [2]; 0.0445 in experiment [3]; 0.257 in experiment [4]; 0.995 in experiment [5]; 1.59 in [6]. Further, the composite z-score in [7] amounted to 1.21; in experiment [9], 0.239; in experiment [10], 0.0854. In [8], the z-score is 0.341 (inactive).

Turning to `CCCC=C(CCC)[C@@H](NC(=O)c1ccccc1)c1ccc(C(=O)OC)cc1`, the composite z-score in experiment [1] was 0.0872; in experiment [2] it was 0.78; in experiment [3], 0.502; in experiment [4], 0.752; in [5] it was 0.541; in experiment [6], -0.0843. Besides, the composite z-score in experiment [7] stood at 1.19; in experiment [9] it was 1.01; in experiment [10] it was 1.09. The z-score in [8] is 3.19 (inactive).

As to `COc1ccc([Si](C)(C)[C@H]2[C@H](CCO)O[C@@]3(C(=O)N(Cc4ccc(N5CCOC5=O)cc4)c4ccccc43)[C@@H]2C)cc1`, the composite z-score in experiment [1] is 0.173; in experiment [2], 0.306; in experiment [3] it was -0.137; in experiment [4], 0.034; in experiment [5], -0.0425; in experiment [6], 1.11. Besides, the composite z-score in [7] was 0.664; in [9] it was -0.083; in experiment [10], -0.0994. Also, in experiment [8], the z-score is -4.39 (inactive).

In the case of `COC(=O)C1=CC(CCCO)=CC(C2CC2)N(Cc2cccc(OC(F)(F)F)c2)C=C1C(=O)OC` (stereo not given), the composite z-score in experiment [1] was -0.207; in experiment [2], -0.166; in experiment [3] it was -0.0265; in experiment [4], 0.216; in experiment [5] it was 0.515; in experiment [6] it was 1.14. In addition, the composite z-score is 1.25 in [7], 0.497 in [9] and -0.0645 in [10]. The z-score in experiment [8] is 0.503 (inactive).

On to `[N-]=[N+]=Nc1ccccc1[C@@H]1OC(c2ccc(OCCCO)cc2)=N[C@]1(Cc1ccccc1)C(N)=O`, for which the composite z-score in experiment [1] is 0.379; in [2] it was -0.334; in experiment [3] it was -0.0543; in experiment [4], 0.505; in experiment [5], 0.824; in experiment [6] it was 1.17. Besides, the composite z-score was 0.884 in experiment [7], 0.277 in experiment [9] and -0.0994 in [10]. The z-score in experiment [8] is 0.377 (inactive).

For the molecule `COc1ccc(CC[C@H](O)c2cccc(OCC(=O)OC(C)(C)C)c2)cc1`, the composite z-score is -0.386 in experiment [1]; 1.08 in experiment [2]; 0.106 in experiment [3]; 0.359 in experiment [4]; 0.966 in experiment [5]; 0.576 in experiment [6]. The composite z-score in [7] amounted to 0.977; in experiment [9], 0.736; in experiment [10] it was 0.136. The z-score in experiment [8] is -0.0488 (inactive).
